Measured values reported in PubChem BioAssay.
Calls of active or inactive are those of the source.

Columns and labels:
[1] = system: PRMT1 (protein arginine N-methyltransferase 1); experiment: PRMT1 binders on small-molecule microarrays, primary screen, biochemical, small-molecule microarray, 635 nm fluorescence (AID 1088); settings: small-molecule microarray binding, higher = more signal;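 further: binding of Prmt1 protein to compounds spotted on small-molecule microarray slides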
[2] = yeast growth modulation, basal conditions, primary screen, YJM789 clinical isolate, OD600, 24 h (AID 1089);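 further: growth of clinical yeast isolate S. cerevisiae YJM 789 seeded 1000 cells per well; test concentration not given here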; settings: S. cerevisiae YJM789 growth, higher = more signal, called active from +8 up or from −8 down
[3] = fission yeast growth modulation, primary screen, strain 972, OD600, 24 h, no modulator (AID 1090);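 further: basal condition with compound alone and no growth modifier present; test concentration not given here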; settings: S. pombe 972 growth, higher = more signal, called active from +8 up or from −8 down
[4] = S. cerevisiae growth modulation with rapamycin, primary screen, strain BY4716, OD600, 96 h (AID 1091); settings: higher = more signal, called active from +8 up or from −8 down; further: test concentration not given here
[5] = target: Torsin-1A-interacting protein 2 (Homo sapiens) (UniProt Q8NFQ8); experiment: LULL1 binders on small-molecule microarray, primary screen, cell lysate, human LULL1 lysate, 635/667 nm fluorescence (AID 1092); settings: hLULL1 lysate binding, 635 nm fluorescence, higher = more signal;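 further: probe is lysate of COS7 cells overexpressing human LULL1; score merges per-feature 667 nm fluorescence with signal-to-noise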
[6] = E. coli growth modulation, two-sided OD650, primary screen, E. coli filamentation project, strain DRC41, 24 h (AID 1093); settings: OD650, 24 h, higher = more signal, called active from +8 up or from −8 down;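 further: MC1000 strain lacking acrAB efflux and sulA so SOS filamentation is blocked; test concentration not given here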
[7] = small-molecule microarray binders of probe aLefty2, primary screen, biochemical, biotinylated probe, 635/667 nm fluorescence (AID 1094); settings: higher = more signal;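 further: score merges spot fluorescence near 667 nm with spot signal-to-noise ratio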
[8] = system: Noggin (protein binding on small-molecule microarray); experiment: Noggin binders on small-molecule microarray, primary screen, biochemical, 635/667 nm fluorescence (AID 1095); settings: 635 nm fluorescence, higher = more signal;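 further: score merges 667 nm feature fluorescence with signal to noise over triplicate slides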
[9] = target: Neurogenic locus notch homolog protein 3 (Homo sapiens) (UniProt Q9UM47); experiment: NOTCH3 binders on small-molecule microarray, primary screen, biochemical, 635/667 nm fluorescence (AID 1096); settings: NOTCH3 binding, 635 nm fluorescence, higher = more signal
[10] = small-molecule microarray binders of probe aEGFR, primary screen, biochemical, biotinylated probe, 635/667 nm fluorescence (AID 1097); settings: higher = more signal;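 further: probe is a biotinylated anti-EGFR antibody binding compounds printed on slides; score combines fluorescence near 667 nm and signal to noise of each spot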
[11] = system: Plasmodium falciparum Sir2 (PF13_0152, Sir2A); experiment: pfSir2 binders on small-molecule microarrays, primary screen, biochemical, small-molecule microarray, 635 nm fluorescence (AID 1098); settings: small-molecule microarray binding, fluorescence 635 nm; higher = more signal;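 further: score merges spot fluorescence intensity with its signal-to-noise ratio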
[12] = small-molecule microarray binders of probe aDKK1, primary screen, biochemical, biotinylated probe, 635/667 nm fluorescence (AID 1099); settings: higher = more signal;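 further: score merges 667nm spot fluorescence with signal to noise across triplicate slides; reference of the scale not given here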
[13] = small-molecule microarray binders of probe aCHRDL2, primary screen, biochemical, biotinylated probe, 635/667 nm fluorescence (AID 1100); settings: higher = more signal
[14] = splicing luciferase reporter signal modulators, primary screen, spliceosome inhibition project, cell-based, HEK293, splice +/- reporter (AID 1101); settings: luminescence, 24 h, higher = more signal, called active from +8 up or from −8 down;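 further: HEK293 cells carrying a splicing-competent luciferase reporter gene; test concentration not given here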
[15] = target: Fibroblast growth factor 10 (Homo sapiens) (UniProt O15520); experiment: FGF10 binders on small-molecule microarrays, primary screen, biochemical, small-molecule microarray, 635 nm fluorescence (AID 1102); settings: FGF10 binding, fluorescence 635 nm, higher = more signal
[16] = system: glycogen synthase kinase-3 (GSK3A per assay name; protocol says GSK3B); experiment: GSK3 binders on small-molecule microarrays, primary screen, biochemical, small-molecule microarray, 635 nm fluorescence, GSK3A (AID 1103); settings: small-molecule microarray binding, fluorescence 635 nm; higher = more signal; further: the record names both GSK3A and GSK3B
[17] = target: Epidermal growth factor receptor (Homo sapiens) (UniProt P00533); experiment: EGFR binders on small-molecule microarrays, primary screen, biochemical, small-molecule microarray, 635 nm fluorescence (AID 1104); settings: EGFR binding, higher = more signal;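 further: score merges 667 nm emission intensity with spot signal to noise over triplicate slides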
[18] = target: Follistatin-related protein 3 (Homo sapiens) (UniProt O95633); experiment: FSTL3 binders on small-molecule microarrays, primary screen, biochemical, small-molecule microarray, 635 nm fluorescence (AID 1105); settings: FSTL3 binding, higher = more signal;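 further: score merges emission near 667 nm and signal to noise per printed spot across three slides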
[19] = target: Dickkopf-related protein 1 (Homo sapiens) (UniProt O94907); experiment: DKK1 binders on small-molecule microarrays, primary screen, biochemical, small-molecule microarray, 635 nm fluorescence scan (AID 1106); settings: DKK1 binding, higher = more signal;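 further: score merges emission near 667 nm with signal to noise over three replicate slides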
[20] = system: Inhibin beta A chain (activin A); experiment: INHBA (activin A) binders on microarrays, primary screen, biochemical, small-molecule microarray, 635 nm fluorescence scan (AID 1107); settings: small-molecule microarray binding, higher = more signal;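 further: mouse activin A protein probed at 4.33 µg/mL on printed slides; score merges bound-protein fluorescence near 667 nm with spot signal-to-noise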

Sequence of Torsin-1A-interacting protein 2 (Homo sapiens) (Q8NFQ8 whole entry, looked up): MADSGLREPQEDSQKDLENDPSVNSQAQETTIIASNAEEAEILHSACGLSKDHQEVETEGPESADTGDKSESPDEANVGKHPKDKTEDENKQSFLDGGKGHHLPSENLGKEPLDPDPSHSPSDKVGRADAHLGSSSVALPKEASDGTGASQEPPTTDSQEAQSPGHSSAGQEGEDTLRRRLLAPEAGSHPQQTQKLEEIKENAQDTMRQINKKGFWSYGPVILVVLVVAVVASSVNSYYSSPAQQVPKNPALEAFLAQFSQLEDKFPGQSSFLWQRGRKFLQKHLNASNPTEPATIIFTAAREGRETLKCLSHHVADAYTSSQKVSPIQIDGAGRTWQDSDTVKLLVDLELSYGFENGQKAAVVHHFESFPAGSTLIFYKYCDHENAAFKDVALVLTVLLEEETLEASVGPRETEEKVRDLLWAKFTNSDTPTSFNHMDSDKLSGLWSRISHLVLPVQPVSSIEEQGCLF
Sequence of Epidermal growth factor receptor (Homo sapiens) (P00533 whole entry, looked up): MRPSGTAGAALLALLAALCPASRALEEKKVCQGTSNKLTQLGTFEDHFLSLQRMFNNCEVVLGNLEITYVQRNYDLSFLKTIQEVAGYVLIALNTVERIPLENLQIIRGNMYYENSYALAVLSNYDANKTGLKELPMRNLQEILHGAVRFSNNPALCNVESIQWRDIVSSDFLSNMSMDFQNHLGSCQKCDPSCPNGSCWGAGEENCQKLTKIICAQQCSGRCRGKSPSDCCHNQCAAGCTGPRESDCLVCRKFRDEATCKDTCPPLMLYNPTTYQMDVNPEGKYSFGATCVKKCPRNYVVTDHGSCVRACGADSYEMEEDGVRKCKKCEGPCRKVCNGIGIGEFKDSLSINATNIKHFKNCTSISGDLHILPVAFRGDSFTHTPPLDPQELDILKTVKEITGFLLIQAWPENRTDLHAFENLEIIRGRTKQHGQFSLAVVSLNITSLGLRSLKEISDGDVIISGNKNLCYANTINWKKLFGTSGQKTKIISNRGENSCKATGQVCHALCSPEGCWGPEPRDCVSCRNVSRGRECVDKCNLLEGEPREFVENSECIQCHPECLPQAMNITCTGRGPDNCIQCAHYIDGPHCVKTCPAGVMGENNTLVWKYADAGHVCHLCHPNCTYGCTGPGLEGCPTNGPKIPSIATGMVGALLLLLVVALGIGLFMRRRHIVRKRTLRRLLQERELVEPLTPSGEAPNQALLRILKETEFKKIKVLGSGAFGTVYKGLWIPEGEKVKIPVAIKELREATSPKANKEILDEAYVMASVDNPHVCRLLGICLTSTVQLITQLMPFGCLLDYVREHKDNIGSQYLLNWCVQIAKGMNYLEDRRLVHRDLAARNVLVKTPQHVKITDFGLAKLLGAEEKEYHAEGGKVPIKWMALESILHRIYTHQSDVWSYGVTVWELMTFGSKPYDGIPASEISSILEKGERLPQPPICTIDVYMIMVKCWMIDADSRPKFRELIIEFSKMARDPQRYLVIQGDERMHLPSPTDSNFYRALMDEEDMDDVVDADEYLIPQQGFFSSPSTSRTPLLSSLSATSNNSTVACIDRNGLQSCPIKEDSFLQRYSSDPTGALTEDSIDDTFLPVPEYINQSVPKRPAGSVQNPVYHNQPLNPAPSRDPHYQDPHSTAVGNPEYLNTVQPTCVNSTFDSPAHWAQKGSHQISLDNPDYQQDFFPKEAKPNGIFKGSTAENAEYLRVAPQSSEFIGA
Sequence of Dickkopf-related protein 1 (Homo sapiens) (O94907 whole entry, looked up): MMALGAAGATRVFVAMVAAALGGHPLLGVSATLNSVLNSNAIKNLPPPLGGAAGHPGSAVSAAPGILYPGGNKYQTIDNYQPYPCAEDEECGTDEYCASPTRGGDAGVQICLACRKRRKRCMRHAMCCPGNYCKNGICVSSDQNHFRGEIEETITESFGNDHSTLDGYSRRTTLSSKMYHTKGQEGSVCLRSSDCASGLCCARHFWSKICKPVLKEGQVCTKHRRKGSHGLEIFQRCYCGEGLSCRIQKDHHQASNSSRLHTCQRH
Sequence of Fibroblast growth factor 10 (Homo sapiens) (O15520 whole entry, looked up): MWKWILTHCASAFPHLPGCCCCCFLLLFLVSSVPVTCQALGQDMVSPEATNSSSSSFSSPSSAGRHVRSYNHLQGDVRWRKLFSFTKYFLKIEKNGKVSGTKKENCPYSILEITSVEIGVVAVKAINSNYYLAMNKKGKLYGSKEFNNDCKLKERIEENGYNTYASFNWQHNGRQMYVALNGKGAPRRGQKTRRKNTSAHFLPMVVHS
Sequence of Follistatin-related protein 3 (Homo sapiens) (O95633 whole entry, looked up): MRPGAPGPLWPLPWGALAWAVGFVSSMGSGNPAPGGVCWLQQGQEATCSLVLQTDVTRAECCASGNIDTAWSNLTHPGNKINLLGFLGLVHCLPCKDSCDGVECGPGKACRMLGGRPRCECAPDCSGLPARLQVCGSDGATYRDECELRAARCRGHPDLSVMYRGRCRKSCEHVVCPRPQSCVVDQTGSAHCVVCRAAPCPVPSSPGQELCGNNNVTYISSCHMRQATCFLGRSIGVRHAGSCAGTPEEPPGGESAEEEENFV
Sequence of Neurogenic locus notch homolog protein 3 (Homo sapiens) (Q9UM47 whole entry, looked up): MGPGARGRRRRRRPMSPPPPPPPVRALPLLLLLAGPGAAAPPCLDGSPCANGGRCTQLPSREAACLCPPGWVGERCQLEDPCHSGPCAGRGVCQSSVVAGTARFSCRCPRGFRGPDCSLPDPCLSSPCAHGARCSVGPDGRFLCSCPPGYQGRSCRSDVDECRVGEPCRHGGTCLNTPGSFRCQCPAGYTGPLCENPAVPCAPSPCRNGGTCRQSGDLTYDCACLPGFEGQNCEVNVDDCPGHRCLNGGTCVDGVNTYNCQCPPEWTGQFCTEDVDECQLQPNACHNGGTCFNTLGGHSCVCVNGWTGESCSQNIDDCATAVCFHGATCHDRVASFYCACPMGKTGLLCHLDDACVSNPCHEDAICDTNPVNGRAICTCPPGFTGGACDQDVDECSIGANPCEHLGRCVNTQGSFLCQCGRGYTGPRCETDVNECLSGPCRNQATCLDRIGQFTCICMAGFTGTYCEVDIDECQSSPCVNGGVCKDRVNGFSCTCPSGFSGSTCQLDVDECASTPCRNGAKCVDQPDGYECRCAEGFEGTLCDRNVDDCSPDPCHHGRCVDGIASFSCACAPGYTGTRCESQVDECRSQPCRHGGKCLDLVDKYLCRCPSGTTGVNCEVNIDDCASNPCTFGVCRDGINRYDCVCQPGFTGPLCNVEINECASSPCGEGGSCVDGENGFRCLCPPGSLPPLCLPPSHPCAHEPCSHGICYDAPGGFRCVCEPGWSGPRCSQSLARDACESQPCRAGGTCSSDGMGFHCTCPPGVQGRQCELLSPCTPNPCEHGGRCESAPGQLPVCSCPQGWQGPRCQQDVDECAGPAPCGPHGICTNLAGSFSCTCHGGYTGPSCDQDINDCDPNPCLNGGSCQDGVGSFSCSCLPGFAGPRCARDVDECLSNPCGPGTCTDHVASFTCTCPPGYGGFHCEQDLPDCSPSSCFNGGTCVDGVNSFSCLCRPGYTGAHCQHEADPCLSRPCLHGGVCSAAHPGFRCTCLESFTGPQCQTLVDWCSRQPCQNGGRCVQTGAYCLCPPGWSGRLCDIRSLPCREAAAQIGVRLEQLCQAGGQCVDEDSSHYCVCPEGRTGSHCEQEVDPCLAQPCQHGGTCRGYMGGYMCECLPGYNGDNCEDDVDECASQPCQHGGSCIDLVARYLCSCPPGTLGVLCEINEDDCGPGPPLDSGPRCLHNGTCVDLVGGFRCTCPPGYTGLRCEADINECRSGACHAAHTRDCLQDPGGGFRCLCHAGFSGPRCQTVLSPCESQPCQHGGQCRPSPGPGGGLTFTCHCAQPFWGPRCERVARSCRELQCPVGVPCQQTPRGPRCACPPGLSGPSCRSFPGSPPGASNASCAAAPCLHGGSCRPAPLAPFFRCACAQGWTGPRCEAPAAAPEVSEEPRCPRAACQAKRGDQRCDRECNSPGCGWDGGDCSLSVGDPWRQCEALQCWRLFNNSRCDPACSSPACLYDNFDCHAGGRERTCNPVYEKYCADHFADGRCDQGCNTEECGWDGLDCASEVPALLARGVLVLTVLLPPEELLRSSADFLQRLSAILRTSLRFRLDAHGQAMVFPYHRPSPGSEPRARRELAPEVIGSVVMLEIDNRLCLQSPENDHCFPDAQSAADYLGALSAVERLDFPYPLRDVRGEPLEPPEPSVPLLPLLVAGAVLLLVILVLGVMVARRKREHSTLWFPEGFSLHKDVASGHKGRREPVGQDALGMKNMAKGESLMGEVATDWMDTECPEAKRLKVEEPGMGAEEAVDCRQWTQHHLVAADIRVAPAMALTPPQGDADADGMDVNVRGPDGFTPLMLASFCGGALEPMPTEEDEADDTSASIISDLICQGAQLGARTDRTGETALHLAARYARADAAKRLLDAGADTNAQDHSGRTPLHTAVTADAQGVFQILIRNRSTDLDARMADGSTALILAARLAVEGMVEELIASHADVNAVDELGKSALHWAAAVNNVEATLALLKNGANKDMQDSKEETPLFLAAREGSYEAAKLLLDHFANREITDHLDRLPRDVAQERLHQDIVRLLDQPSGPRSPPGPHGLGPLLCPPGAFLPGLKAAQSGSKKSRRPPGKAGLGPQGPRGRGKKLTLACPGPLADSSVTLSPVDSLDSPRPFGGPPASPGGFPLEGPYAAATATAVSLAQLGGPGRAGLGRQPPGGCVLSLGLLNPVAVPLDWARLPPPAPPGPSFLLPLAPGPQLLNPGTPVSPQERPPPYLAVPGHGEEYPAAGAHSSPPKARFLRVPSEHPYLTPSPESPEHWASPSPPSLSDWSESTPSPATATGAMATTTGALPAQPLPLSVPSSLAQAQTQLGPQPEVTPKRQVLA

| Structure (SMILES) | composite z-score [1] | z-score [2] | z-score [3] | z-score [4] | composite z-score [5] | z-score [6] | composite z-score [7] | composite z-score [8] | composite z-score [9] | composite z-score [10] | composite z-score [11] | composite z-score [12] | composite z-score [13] | z-score [14] | composite z-score [15] | composite z-score [16] | composite z-score [17] | composite z-score [18] | composite z-score [19] | composite z-score [20] |
| --- | --- | --- | --- | --- | --- | --- | --- | --- | --- | --- | --- | --- | --- | --- | --- | --- | --- | --- | --- | --- |
| C[N+](C)(C)CCCCCCNC(=O)[C@H]1C[C@H]2C(=O)N[C@@H](Cc3ccccc3)C(=O)N2[C@H]1c1ccc(O)cc1 | 1.53 | -0.327 (inactive) | 0.162 (inactive) | 0.0818 (inactive) | 2.56 | 0.441 (inactive) | -0.0769 | 1.18 | 0.98 | -0.136 | 1.27 | -0.265 | -0.534 | -0.0288 (inactive) | 0.98 | 0.637 | 0.192 | 0.894 | 0.834 | 0.445 |
| CCCCO[C@H]1C[C@H]2C(I)=C[C@@H]1C(=O)[C@]21CO1 | -0.429 | -1.88 (inactive) | -4.81 (inactive) | -1.68 (inactive) | -1.03 | -1.25 (inactive) | -0.126 | 0.359 | 0.0532 | -0.19 | 1.08 | -0.37 | -0.529 | -0.26 (inactive) | 0.104 | -0.487 | 0.0707 | 0.127 | 0.668 | 0.173 |
| CCCCCCCCCCC(O)C1C=CC2C(=O)N(C)C(=O)C2N1Nc1ccc([N+](=O)[O-])cc1[N+](=O)[O-] (stereo not given) | 0.195 | 0.766 (inactive) | 0.637 (inactive) | 1.35 (inactive) | 3.02 | -1.68 (inactive) | 0.379 | -0.894 | 1.1 | 0.153 | 0.781 | 0.899 | 0.905 | 1.62 (inactive) | 0.141 | 0.461 | -0.497 | 0.323 | -0.57 | 0.894 |
| COC(=O)c1cn(C[C@@H](Cc2ccccc2)NC(=O)N[C@H](CO)CCc2oc(C(C)=O)c(C(=O)OC)c2C(=O)OC)nn1 | 0.999 | 0.0017 (inactive) | -0.814 (inactive) | -0.338 (inactive) | 0.985 | 1.01 (inactive) | -0.147 | 0.921 | 1.06 | 0.084 | 0.741 | 0.067 | -0.255 | 0.138 (inactive) | 0.738 | 0.895 | 0.452 | 1.4 | 0.894 | -0.293 |
| CC(C)(C)OC(=O)CC[C@@]1(C(=O)NCc2ccccc2)N=C(c2ccc(OCCCO)cc2)O[C@@H]1c1ccccc1N=[N+]=[N-] | 1.56 | 0.704 (inactive) | 0.501 (inactive) | 3.64 (inactive) | 3.25 | 0.516 (inactive) | 0.372 | 0.878 | 1.05 | 0.224 | 0.71 | 1.03 | 1.29 | -1.18 (inactive) | 1.39 | 1.18 | 0.373 | 1.26 | 0.0295 | 0.795 |
| C=CCN1Cc2ccccc2[C@H]2OC(c3ccc(OCCCO)cc3)=N[C@@]2(CC=C)C1=O | 1.53 | -3.05 (inactive) | -7.01 (inactive) | -0.397 (inactive) | 3.21 | 0.763 (inactive) | 0.185 | 1.55 | 0.979 | 0.168 | 0.911 | 0.406 | 1.09 | -0.308 (inactive) | 1.4 | 1.28 | 0.901 | 1.42 | 1.67 | 1.39 |
| CCOc1cc(C(O)C2C=CC3C(=O)N(C)C(=O)C3N2Nc2ccccc2)ccc1O (stereo not given) | 1.13 | 0.921 (inactive) | 1.23 (inactive) | 1.97 (inactive) | 1.84 | -0.0866 (inactive) | 0.0258 | -0.386 | 0.679 | 0.0439 | 0.764 | 0.791 | 0.0692 | 0.719 (inactive) | 0.736 | 0.57 | 0.0228 | 0.0592 | -0.329 | 0.569 |
| O=C1C[C@@](C(=O)NCCN2CCOCC2)(c2ccc([N+](=O)[O-])cc2)[C@@H](c2ccc(CO)cc2I)N1C1CCCCC1 | 1.3 | -1.9 (inactive) | -2.09 (inactive) | -1.05 (inactive) | 2.79 | 0.685 (inactive) | -0.147 | 0.914 | 0.91 | -0.0963 | 0.979 | -0.0973 | -0.0907 | -0.131 (inactive) | 0.76 | 1.15 | 0.593 | 0.926 | 0.397 | 0.454 |
| CCCCCCc1nc(-c2cc(C)c(OC)c(C)c2)c(C)c2c1[Si](C(C)C)(C(C)C)OC2 | -0.92 | 0.0333 (inactive) | -0.922 (inactive) | 0.276 (inactive) | -0.407 | 0.352 (inactive) | -0.0915 | 0.058 | -0.127 | -0.171 | -0.17 | 0.101 | -0.178 | -1.9 (inactive) | -0.722 | -0.644 | 0.202 | -0.0761 | 0.0434 | 0.737 |
| [N-]=[N+]=NCc1ccccc1[C@@H]1OC(c2ccc(OCCCO)cc2)=N[C@]1(CCS(=O)(=O)c1ccccc1)C(=O)NCC(O)CO (stereo not given in full) | 1.54 | -1.69 (inactive) | -0.741 (inactive) | 0.897 (inactive) | 3.85 | 0.171 (inactive) | 0.267 | 1 | 0.832 | -0.0435 | 1.46 | 0.76 | 1.03 | -1.33 (inactive) | 1.22 | -0.323 | -0.0077 | 0.6 | -0.227 | 0.736 |
